Measured values taken from PubChem BioAssay.
Activity calls are given as the source filed them.

Assays:
[1] = tested on: PRMT1 (protein arginine N-methyltransferase 1); assay: PRMT1 binders on small-molecule microarrays, primary screen, biochemical, small-molecule microarray, 635 nm fluorescence (AID 1088); conditions: small-molecule microarray binding, higher = more signal;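 further: binding of Prmt1 protein to compounds spotted on small-molecule microarray slides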
[2] = yeast growth modulation, basal conditions, primary screen, YJM789 clinical isolate, OD600, 24 h (AID 1089);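 further: growth of clinical yeast isolate S. cerevisiae YJM 789 seeded 1000 cells per well; test concentration not given here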; conditions: S. cerevisiae YJM789 growth, higher = more signal, called active from +8 up or from −8 down
[3] = fission yeast growth modulation, primary screen, strain 972, OD600, 24 h, no modulator (AID 1090);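 further: basal condition with compound alone and no growth modifier present; test concentration not given here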; conditions: S. pombe 972 growth, higher = more signal, called active from +8 up or from −8 down
[4] = S. cerevisiae growth modulation with rapamycin, primary screen, strain BY4716, OD600, 96 h (AID 1091); conditions: higher = more signal, called active from +8 up or from −8 down; further: test concentration not given here
[5] = target: Torsin-1A-interacting protein 2 (Homo sapiens) (UniProt Q8NFQ8); assay: LULL1 binders on small-molecule microarray, primary screen, cell lysate, human LULL1 lysate, 635/667 nm fluorescence (AID 1092); conditions: hLULL1 lysate binding, 635 nm fluorescence, higher = more signal;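 further: probe is lysate of COS7 cells overexpressing human LULL1; score merges per-feature 667 nm fluorescence with signal-to-noise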
[6] = E. coli growth modulation, two-sided OD650, primary screen, E. coli filamentation project, strain DRC41, 24 h (AID 1093); conditions: OD650, 24 h, higher = more signal, called active from +8 up or from −8 down;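 further: MC1000 strain lacking acrAB efflux and sulA so SOS filamentation is blocked; test concentration not given here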
[7] = small-molecule microarray binders of probe aLefty2, primary screen, biochemical, biotinylated probe, 635/667 nm fluorescence (AID 1094); conditions: higher = more signal;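 further: score merges spot fluorescence near 667 nm with spot signal-to-noise ratio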
[8] = tested on: Noggin (protein binding on small-molecule microarray); assay: Noggin binders on small-molecule microarray, primary screen, biochemical, 635/667 nm fluorescence (AID 1095); conditions: 635 nm fluorescence, higher = more signal;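 further: score merges 667 nm feature fluorescence with signal to noise over triplicate slides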
[9] = target: Neurogenic locus notch homolog protein 3 (Homo sapiens) (UniProt Q9UM47); assay: NOTCH3 binders on small-molecule microarray, primary screen, biochemical, 635/667 nm fluorescence (AID 1096); conditions: NOTCH3 binding, 635 nm fluorescence, higher = more signal
[10] = small-molecule microarray binders of probe aEGFR, primary screen, biochemical, biotinylated probe, 635/667 nm fluorescence (AID 1097); conditions: higher = more signal;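 further: probe is a biotinylated anti-EGFR antibody binding compounds printed on slides; score combines fluorescence near 667 nm and signal to noise of each spot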
[11] = tested on: Plasmodium falciparum Sir2 (PF13_0152, Sir2A); assay: pfSir2 binders on small-molecule microarrays, primary screen, biochemical, small-molecule microarray, 635 nm fluorescence (AID 1098); conditions: small-molecule microarray binding, fluorescence 635 nm; higher = more signal;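 further: score merges spot fluorescence intensity with its signal-to-noise ratio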
[12] = small-molecule microarray binders of probe aDKK1, primary screen, biochemical, biotinylated probe, 635/667 nm fluorescence (AID 1099); conditions: higher = more signal;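 further: score merges 667nm spot fluorescence with signal to noise across triplicate slides; reference of the scale not given here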
[13] = small-molecule microarray binders of probe aCHRDL2, primary screen, biochemical, biotinylated probe, 635/667 nm fluorescence (AID 1100); conditions: higher = more signal
[14] = splicing luciferase reporter signal modulators, primary screen, spliceosome inhibition project, cell-based, HEK293, splice +/- reporter (AID 1101); conditions: luminescence, 24 h, higher = more signal, called active from +8 up or from −8 down;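 further: HEK293 cells carrying a splicing-competent luciferase reporter gene; test concentration not given here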
[15] = target: Fibroblast growth factor 10 (Homo sapiens) (UniProt O15520); assay: FGF10 binders on small-molecule microarrays, primary screen, biochemical, small-molecule microarray, 635 nm fluorescence (AID 1102); conditions: FGF10 binding, fluorescence 635 nm, higher = more signal
[16] = tested on: glycogen synthase kinase-3 (GSK3A per assay name; protocol says GSK3B); assay: GSK3 binders on small-molecule microarrays, primary screen, biochemical, small-molecule microarray, 635 nm fluorescence, GSK3A (AID 1103); conditions: small-molecule microarray binding, fluorescence 635 nm; higher = more signal; further: the record names both GSK3A and GSK3B
[17] = target: Epidermal growth factor receptor (Homo sapiens) (UniProt P00533); assay: EGFR binders on small-molecule microarrays, primary screen, biochemical, small-molecule microarray, 635 nm fluorescence (AID 1104); conditions: EGFR binding, higher = more signal;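 further: score merges 667 nm emission intensity with spot signal to noise over triplicate slides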
[18] = target: Follistatin-related protein 3 (Homo sapiens) (UniProt O95633); assay: FSTL3 binders on small-molecule microarrays, primary screen, biochemical, small-molecule microarray, 635 nm fluorescence (AID 1105); conditions: FSTL3 binding, higher = more signal;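 further: score merges emission near 667 nm and signal to noise per printed spot across three slides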
[19] = target: Dickkopf-related protein 1 (Homo sapiens) (UniProt O94907); assay: DKK1 binders on small-molecule microarrays, primary screen, biochemical, small-molecule microarray, 635 nm fluorescence scan (AID 1106); conditions: DKK1 binding, higher = more signal;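 further: score merges emission near 667 nm with signal to noise over three replicate slides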
[20] = tested on: Inhibin beta A chain (activin A); assay: INHBA (activin A) binders on microarrays, primary screen, biochemical, small-molecule microarray, 635 nm fluorescence scan (AID 1107); conditions: small-molecule microarray binding, higher = more signal;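 further: mouse activin A protein probed at 4.33 µg/mL on printed slides; score merges bound-protein fluorescence near 667 nm with spot signal-to-noise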

Sequence of Follistatin-related protein 3 (Homo sapiens) (O95633 whole entry, looked up): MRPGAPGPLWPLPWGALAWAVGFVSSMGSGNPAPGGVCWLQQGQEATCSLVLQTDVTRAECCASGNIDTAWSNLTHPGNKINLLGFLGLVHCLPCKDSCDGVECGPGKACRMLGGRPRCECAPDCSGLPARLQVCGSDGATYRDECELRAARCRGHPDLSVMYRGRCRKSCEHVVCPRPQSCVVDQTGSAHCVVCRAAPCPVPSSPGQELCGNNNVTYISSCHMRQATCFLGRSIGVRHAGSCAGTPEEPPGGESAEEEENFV
Sequence of Dickkopf-related protein 1 (Homo sapiens) (O94907 whole entry, looked up): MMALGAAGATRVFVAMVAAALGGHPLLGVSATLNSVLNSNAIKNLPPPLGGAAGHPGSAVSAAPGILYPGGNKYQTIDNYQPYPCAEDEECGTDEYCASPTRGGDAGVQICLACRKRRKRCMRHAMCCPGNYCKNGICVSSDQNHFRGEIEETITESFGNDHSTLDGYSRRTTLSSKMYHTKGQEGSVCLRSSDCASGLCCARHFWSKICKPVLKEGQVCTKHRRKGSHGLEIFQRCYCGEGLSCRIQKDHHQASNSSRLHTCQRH
Sequence of Fibroblast growth factor 10 (Homo sapiens) (O15520 whole entry, looked up): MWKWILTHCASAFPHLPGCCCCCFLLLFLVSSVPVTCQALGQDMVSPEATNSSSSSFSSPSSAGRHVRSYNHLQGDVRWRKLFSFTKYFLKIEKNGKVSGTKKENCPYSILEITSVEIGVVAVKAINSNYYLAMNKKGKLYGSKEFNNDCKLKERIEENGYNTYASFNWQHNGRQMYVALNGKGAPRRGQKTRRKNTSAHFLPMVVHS
Sequence of Torsin-1A-interacting protein 2 (Homo sapiens) (Q8NFQ8 whole entry, looked up): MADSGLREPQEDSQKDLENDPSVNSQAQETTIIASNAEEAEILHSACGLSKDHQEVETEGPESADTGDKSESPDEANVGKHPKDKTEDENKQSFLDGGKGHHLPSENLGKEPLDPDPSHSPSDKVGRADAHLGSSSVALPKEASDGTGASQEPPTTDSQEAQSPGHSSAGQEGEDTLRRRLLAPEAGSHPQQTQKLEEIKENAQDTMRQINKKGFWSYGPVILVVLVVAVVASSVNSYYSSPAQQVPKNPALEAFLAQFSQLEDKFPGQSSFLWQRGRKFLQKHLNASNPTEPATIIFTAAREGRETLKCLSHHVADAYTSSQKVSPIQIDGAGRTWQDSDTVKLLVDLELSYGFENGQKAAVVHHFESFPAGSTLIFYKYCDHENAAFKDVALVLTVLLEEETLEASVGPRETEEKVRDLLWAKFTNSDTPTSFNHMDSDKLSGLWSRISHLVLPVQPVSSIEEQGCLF
Sequence of Neurogenic locus notch homolog protein 3 (Homo sapiens) (Q9UM47 whole entry, looked up): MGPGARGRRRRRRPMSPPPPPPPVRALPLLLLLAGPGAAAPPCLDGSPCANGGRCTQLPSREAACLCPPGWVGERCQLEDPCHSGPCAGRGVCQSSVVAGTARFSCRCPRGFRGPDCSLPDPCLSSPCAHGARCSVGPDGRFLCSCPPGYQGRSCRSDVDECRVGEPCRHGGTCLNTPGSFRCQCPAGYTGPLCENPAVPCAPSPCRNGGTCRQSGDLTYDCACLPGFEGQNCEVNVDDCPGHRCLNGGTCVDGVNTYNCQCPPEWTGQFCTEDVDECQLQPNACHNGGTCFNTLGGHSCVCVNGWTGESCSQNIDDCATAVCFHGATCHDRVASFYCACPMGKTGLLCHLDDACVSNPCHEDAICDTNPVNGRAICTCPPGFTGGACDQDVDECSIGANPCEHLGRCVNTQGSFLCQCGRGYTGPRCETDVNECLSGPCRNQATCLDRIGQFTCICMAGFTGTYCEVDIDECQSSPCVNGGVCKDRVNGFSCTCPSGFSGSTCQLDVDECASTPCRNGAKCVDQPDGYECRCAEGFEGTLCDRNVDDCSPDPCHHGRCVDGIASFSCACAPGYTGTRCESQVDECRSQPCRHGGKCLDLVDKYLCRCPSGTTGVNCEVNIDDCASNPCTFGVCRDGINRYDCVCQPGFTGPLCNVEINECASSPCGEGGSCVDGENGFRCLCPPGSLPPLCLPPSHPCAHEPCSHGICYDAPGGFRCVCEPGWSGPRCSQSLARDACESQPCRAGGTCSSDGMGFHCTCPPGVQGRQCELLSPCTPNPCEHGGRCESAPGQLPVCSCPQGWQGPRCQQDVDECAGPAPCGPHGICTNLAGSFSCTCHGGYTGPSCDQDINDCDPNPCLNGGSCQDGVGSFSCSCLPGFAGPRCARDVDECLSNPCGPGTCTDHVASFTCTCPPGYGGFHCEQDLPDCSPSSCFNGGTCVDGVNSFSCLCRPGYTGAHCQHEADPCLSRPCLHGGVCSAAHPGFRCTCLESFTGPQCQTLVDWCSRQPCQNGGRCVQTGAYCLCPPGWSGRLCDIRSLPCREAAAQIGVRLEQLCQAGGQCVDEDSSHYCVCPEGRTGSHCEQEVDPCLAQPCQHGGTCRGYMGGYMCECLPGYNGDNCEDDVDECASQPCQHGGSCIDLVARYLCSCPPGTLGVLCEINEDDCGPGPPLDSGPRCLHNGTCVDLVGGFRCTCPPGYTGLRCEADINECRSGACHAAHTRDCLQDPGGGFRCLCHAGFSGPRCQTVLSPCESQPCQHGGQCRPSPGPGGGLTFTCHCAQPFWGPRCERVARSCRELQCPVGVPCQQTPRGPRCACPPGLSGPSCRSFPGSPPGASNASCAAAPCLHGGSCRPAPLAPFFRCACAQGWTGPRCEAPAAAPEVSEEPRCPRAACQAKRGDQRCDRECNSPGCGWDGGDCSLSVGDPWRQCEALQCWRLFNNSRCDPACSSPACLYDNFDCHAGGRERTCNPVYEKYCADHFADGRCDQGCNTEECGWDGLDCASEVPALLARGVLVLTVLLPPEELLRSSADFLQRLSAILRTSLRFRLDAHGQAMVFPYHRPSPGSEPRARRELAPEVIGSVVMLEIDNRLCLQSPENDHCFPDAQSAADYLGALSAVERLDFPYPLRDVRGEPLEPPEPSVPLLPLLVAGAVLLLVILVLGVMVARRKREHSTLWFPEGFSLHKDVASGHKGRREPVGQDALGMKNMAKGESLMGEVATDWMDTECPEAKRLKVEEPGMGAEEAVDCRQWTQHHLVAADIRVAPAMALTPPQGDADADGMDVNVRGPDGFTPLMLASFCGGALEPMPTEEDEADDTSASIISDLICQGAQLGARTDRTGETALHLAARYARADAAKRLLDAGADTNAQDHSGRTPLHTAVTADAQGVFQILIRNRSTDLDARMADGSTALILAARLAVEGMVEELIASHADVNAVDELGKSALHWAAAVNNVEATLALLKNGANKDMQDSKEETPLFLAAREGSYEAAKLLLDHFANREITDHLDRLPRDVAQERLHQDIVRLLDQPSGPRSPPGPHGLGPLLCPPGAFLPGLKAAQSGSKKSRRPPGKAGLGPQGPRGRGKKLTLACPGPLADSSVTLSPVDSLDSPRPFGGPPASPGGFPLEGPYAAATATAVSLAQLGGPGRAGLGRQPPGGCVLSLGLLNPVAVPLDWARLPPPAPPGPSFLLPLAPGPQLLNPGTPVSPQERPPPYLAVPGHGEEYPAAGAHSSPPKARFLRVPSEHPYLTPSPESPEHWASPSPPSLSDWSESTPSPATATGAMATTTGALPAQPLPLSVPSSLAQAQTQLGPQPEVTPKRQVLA
Sequence of Epidermal growth factor receptor (Homo sapiens) (P00533 whole entry, looked up): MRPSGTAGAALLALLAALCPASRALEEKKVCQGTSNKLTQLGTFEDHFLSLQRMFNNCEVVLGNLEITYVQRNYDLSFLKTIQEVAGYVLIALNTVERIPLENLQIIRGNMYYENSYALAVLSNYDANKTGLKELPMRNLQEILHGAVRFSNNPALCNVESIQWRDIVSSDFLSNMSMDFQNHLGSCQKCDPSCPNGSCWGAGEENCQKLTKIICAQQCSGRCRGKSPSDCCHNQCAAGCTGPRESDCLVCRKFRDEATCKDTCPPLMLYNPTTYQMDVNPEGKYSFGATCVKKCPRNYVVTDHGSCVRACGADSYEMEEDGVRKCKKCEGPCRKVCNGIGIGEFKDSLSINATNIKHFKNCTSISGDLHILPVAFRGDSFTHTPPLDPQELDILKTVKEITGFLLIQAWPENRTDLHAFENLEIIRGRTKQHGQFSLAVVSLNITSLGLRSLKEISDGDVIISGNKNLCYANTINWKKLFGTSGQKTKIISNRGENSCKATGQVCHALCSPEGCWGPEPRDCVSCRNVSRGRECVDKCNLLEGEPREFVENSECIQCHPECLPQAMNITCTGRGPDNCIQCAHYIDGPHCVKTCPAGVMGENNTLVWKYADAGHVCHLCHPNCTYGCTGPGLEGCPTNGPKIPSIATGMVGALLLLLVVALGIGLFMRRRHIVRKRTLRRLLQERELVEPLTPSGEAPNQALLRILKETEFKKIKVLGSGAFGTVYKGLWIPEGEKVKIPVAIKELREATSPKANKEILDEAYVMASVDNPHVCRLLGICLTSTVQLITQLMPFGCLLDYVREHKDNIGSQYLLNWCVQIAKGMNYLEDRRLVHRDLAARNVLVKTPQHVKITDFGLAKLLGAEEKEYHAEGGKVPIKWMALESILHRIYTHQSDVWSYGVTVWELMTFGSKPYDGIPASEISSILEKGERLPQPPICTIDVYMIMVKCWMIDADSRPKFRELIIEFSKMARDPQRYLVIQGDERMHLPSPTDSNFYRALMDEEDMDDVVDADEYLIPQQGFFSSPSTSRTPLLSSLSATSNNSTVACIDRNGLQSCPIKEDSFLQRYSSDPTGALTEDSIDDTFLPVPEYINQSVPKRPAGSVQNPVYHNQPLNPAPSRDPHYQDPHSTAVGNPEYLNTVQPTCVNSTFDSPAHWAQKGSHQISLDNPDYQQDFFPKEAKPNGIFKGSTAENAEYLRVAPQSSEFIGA

Compound	composite z-score [1]	z-score [2]	z-score [3]	z-score [4]	composite z-score [5]	z-score [6]	composite z-score [7]	composite z-score [8]	composite z-score [9]	composite z-score [10]	composite z-score [11]	composite z-score [12]	composite z-score [13]	z-score [14]	composite z-score [15]	composite z-score [16]	composite z-score [17]	composite z-score [18]	composite z-score [19]	composite z-score [20]
CC(C)[Si](C#CCCCC#N)(O[C@H](c1ccccc1)c1cn(Cc2ccccc2)nn1)C(C)C	1.36	-1.45 (inactive)	-2.74 (inactive)	-2.8 (inactive)	0.573	1.84 (inactive)	-0.119	0.509	1.09	-0.0681	0.562	-0.17	-0.65	-1.08 (inactive)	1.01	1.15	0.494	1.21	0.869	0.105
CCCCN1CC=CC23O[C@@H]4/C=C\CCC(C)OC(=O)C4[C@H]2C(=O)N(CCCO)[C@@H]3C1=O (stereo not given in full)	-0.298	0.757 (inactive)	0.772 (inactive)	0.528 (inactive)	0.879	0.755 (inactive)	-0.186	-0.908	-0.166	-0.217	1.16	-0.235	0.662	0.239 (inactive)	-1.13	-0.496	-0.983	-1.04	-1.37	-0.372
CCOC(=O)C1=CC[C@@H](c2ccccc2)N(S(=O)(=O)c2ccc(C)cc2)[C@H]1c1ccccc1	0.0074	0.181 (inactive)	1.88 (inactive)	3.8 (inactive)	1.74	-0.794 (inactive)	0.02	0.156	0.505	0.0515	0.264	0.769	0.54	-0.387 (inactive)	0.356	0.738	-0.404	0.397	-0.187	0.903
CC(C)C(O)C1C=CC2C(=O)N(c3ccccc3)C(=O)C2N1Nc1ccccc1 (stereo not given)	1.34	0.0864 (inactive)	-2.24 (inactive)	0.108 (inactive)	3.42	-0.304 (inactive)	0.0436	0.948	1.07	-0.0023	1.06	0.584	0.432	-0.307 (inactive)	1.22	0.0942	0.34	1.41	-0.0988	0.326
NC(=O)[C@H]1[C@@H]2C(=O)O[C@@H](c3ccccc3)[C@@H](c3ccccc3)N2[C@@H](c2ccc(OCCO)cc2)[C@]12C(=O)Nc1ccc(C#CCCO)cc12	1.41	1.62 (inactive)	0.547 (inactive)	3.63 (inactive)	1.7	-0.595 (inactive)	-0.0636	0.425	0.164	0.0932	0.912	0.313	0.485	0.728 (inactive)	0.251	0.608	0.189	0.255	0.24	0.779
COc1cc(NN2C(C(O)c3ccc(N(C)C)cc3)C=CC3C(=O)N(c4ccccc4)C(=O)C32)cc(OC)c1OC (stereo not given)	0.824	0.146 (inactive)	-0.424 (inactive)	-0.363 (inactive)	1.4	-1.58 (inactive)	0.473	-0.308	0.544	0.0955	0.101	1.16	1.13	-0.859 (inactive)	0.513	0.765	-0.038	0.455	-0.335	1.67
O=C(O)[C@@H]1C[C@@H]2C(=O)N3CCC[C@H]3C(=O)N2[C@@H]1c1ccc(O)cc1	1.56	-0.475 (inactive)	-0.854 (inactive)	0.0128 (inactive)	1.34	2.46 (inactive)	0.226	1.93	1.01	0.12	1.51	0.857	0.11	-2.2 (inactive)	0.196	0.762	0.426	0.987	0.975	0.852
COc1cc(OC)c(C(O)C2C=CC3C(=O)N(Cc4ccccc4)C(=O)C3N2n2cnnc2)cc1Br (stereo not given)	1.11	-1.92 (inactive)	-1.73 (inactive)	0.027 (inactive)	2.89	-1.21 (inactive)	0.0208	0.404	1.07	-0.0343	1.36	0.287	0.373	-1.21 (inactive)	1.05	1.26	-0.496	0.777	-1.05	-0.769
CCCCC(=C=CC[C@H](O)c1ccc(OCCO)cc1)CCO	-0.0461	-0.879 (inactive)	-0.982 (inactive)	-1.02 (inactive)	2.24	-0.0915 (inactive)	-0.179	-0.124	-0.65	-0.232	0.69	-0.194	0.208	-0.0149 (inactive)	0.0655	-0.686	-0.709	-0.24	-0.704	0.817
CC1CC/C=C\[C@H]2OC34C=CCN(c5ccc6ccccc6c5)C(=O)[C@H]3N(CCCO)C(=O)[C@@H]4C2C(=O)O1 (stereo not given in full)	-0.131	0.116 (inactive)	0.398 (inactive)	0.799 (inactive)	-0.546	-0.696 (inactive)	-0.136	-1.32	-0.562	-0.193	0.0565	-0.179	1.07	0.738 (inactive)	-1.32	-0.592	-1.2	-0.912	-2.16	-0.223
